Results as given in PubChem BioAssay AID1159506 (National Center for Advancing Translational Sciences (NCATS), 2015).
Over roughly 59,000 sequences, the read-out has its median near -0.00055; the lowest 2% begin near -2. Shown is part of a subset that was picked to be rich in the lowest values.

experiment: Identification of proteins required for the processing of the EWS-FLI1 nascent transcript; conditions: TC32 Ewing sarcoma NR0B1-luc vs CMV-luc (EWS-FLI1 target promoter against control promoter), 48 h; screened at 20 nM (by protocol);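 note: robust z of luciferase light less the median z of siRNAs with the same seed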
How it was run: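 Parallel TC32-NR0B1-luc and TC32-CMV-luc reverse transfections with 20 nM siRNA in RPMI-1640/10% FBS, luciferase measured 48 h later. Seed-adjusted z-scores from normalized, z-score-MAD transformed data; AllStars negative and siGL4 controls on each plate.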

| Sequence | seed-corrected z-score |
| --- | --- |
| UGAGUUUGAAGGUGAAUUC against TMEM207 | 0.374 |
| UUGGUAUCGAUUUUCUACC against ATRN | -0.607 |
| UAUACAAUGAGGCAGCUGA against ISCA1P1 | 0.235 |
| UUUCAUAAUUGUCUCACUG against MTHFD2 | 0.341 |
| UGAUUGGUUACUGCCCAGG against TAS2R20 | -4.87 |
| UAACCUUCAACUCGCUGCC against NYNRIN | -1.01 |
| AGACUGAUGGUAGUGGUGG against PRRT1 | -0.57 |
| UCCUGGAUGCGAUUUAUGG against DDRGK1 | -0.145 |
| UUCUUUACAACUAUCCGAG against FBXO5 | 2.48 |
| UCCUUGACCAGAAAUCUCA against TRIM31 | -0.472 |
| AAUUCCAUGAGGGCCUUCC against CDKN2AIPNLP1 | -2.53 |
| UAAUCUGCAAGUCAAGUCU against LYSMD2 | -1.06 |
| UUCUGGAGCAGACCUGUCC against DKK4 | 0.057 |
| UACUAACUUUUCGAUGUCC against MX2 | 0.257 |
| UUUAGUUCCUGAUCGAAAG against ZNF800 | 1.28 |
| UUUGAUACAGUAUCUACAG against DVL1 | 0.326 |
| AAUUUGUUCACGUAAACUU against POU3F2 | 0.623 |
| AAGACUAUAAAUCAUGUAG against LMBRD1 | -0.385 |
| UAUAGAUCAACAAAAAUAC against TRMT112 | 0.21 |
| UGUGGAAACAUUGAUCUGC against PRPF4 | -1.56 |
| AUAAGUUGCAGCAAAAUCC against MAB21L1 | -0.725 |
| UUCUUGCCUAGACAGCACC against JAK1 | 0.139 |
| UUCAAUUCCAGCAACAUAA against CLDND1 | -0.35 |

| Sequence | seed-corrected z-score |
| --- | --- |
| UUUGUUGCAGAAUACAUAG against CTH | -13.9 |
| UUCUGUACGCAGGUGAUUG against COL1A1 | 0.0612 |
| UUAGCUAGAGUUUUCAACC against MLLT11 | 0.312 |
| AAAGGAAAAACCUAUUUUC against LOC728254 | 0.573 |
| ACUGUAAUUACUAAGAUCU against CXCR2 | -1.37 |
| UUCCGAAUGGAAACUCUGG against BCL7C | 0.615 |
| UAUCCUUCAGGCUAAGAUG against SGOL1 | -2.83 |
| UAAUUGAGGGAGCAAAGGC against FAM53A | -0.541 |
| UUUGGAGCUACCACCCGAC against MRPL27 | 0.314 |
| UCCAUGACAAUGUCCACUC against VAT1 | -0.662 |
| UACGUUUCUGAAGAAGGUG against FAM231D | 1.63 |
| ACUCGAAGCAUCUCGAUGG against HAS3 | -0.313 |
| UCGCUGUCCUUUAAGAGGC against NKAIN4 | -0.183 |
| AAUUGUCGUAGUCAGUAUC against PAEP | -0.99 |
| UGAAUGCUGAGAACUGUGC against PAPPA2 | -0.138 |
| UUCAGCAUAAAGACUGAUC against VPS41 | -0.683 |
| UCAAACACCAGGGUGAGGG against CDK18 | -0.15 |
| UGUCCAUGAAAUUUCUCUG against ARL2BP | 1.12 |
| UCUGGGAAAACAUGGUUGU against DUBR | -1.17 |
| ACCUUGACCAGAAAGCUGC against C20orf27 | -0.672 |
| UACUGUUCCACUAGCUUCG against SF3A1 | -1.91 |
| UAAGUUGACAGGCUGUCCA against NXPH3 | -2.06 |
| AAUAGAUUCAACAAGGGUG against BCL10 | 1.13 |

| Sequence | seed-corrected z-score |
| --- | --- |
| UGAGUCAAAUGUUCUUUGG against KLF16 | 0.422 |
| UUCCGAGUUGCAGAGGUCU against SLURP1 | -0.177 |
| UUUCAGAUAAGCACGAAGC against EIF3M | 1.89 |
| AUGUGGACAACCUUCUUUG against RPS10P9 | -1.14 |
| UCGUGUAAAACAACAUGCG against AGMO | -0.652 |
| UUUGCCUCUUUCCUCAACC against ZBTB16 | -2.32 |
| UGCUGAAACCUUGAUGUGC against CRTC3 | 1.11 |
| UUCUUGACUAUCUUCAUCU against CBX4 | -0.275 |
| UUCUUGAAAUCCAACCACC against ACSM6 | 0.592 |
| UUUAAGCAACCGUCGUUGG against RPS23P8 | -9.97 |
| UAAUGUACACCACAUUGGG against FAM198B | -2.46 |
| UCGUUGCUCAGCAUCAAUC against SBNO1 | -0.827 |
| UAACUGAAUGGCAUCCCGG against C6orf226 | 0.21 |
| UCCUGCUUUAUAACUAGCC against ZNF621 | -4.33 |
| UGAAGUCGUAGAUCUCACG against PTDSS2 | -2.62 |
| UUAAAGACUUCAUAAAAGC against SLC25A3 | -0.603 |
| AAAGUUCUCGAAAUGCUUC against GLOD4 | -0.0199 |
| AAUGUAUCAAGUAUGUCGG against C16orf62 | -2.25 |
| AACAUAGCUAAAGUUGUUG against SLC16A5 | -3.24 |
| AUCCGAACCAGGUAGACAC against PRTG | 0.374 |
| AAAUCGAUGAGAAACCUGC against KAT6A | 0.325 |
| AAAUGUACACCAUAUAAGC against ELOVL6 | -2.75 |
| UUACUUUGUAGAUACAACA against FAM201A | -1.74 |

| Sequence | seed-corrected z-score |
| --- | --- |
| AGUCUGAAUACCAUCCUUC against GATA1 | -0.386 |
| UUCGAUCAAAAUACAAGGC against GLDN | -0.856 |
| UGUUUCGUAAACAUUCACC against FUT10 | -0.285 |
| AUAUUAGCAUUCUUAAUGG against ABCB10 | -0.347 |
| UCAAUGACAGCUAAUAGCC against ARL13A | -1.36 |
| UAGAUCUUUCCUCUGGUGG against FAM132B | -0.705 |
| AAGGCAUCCAAGAAGCUCC against KCNK6 | 0.0975 |
| UUCGUUAGUUGUUCUAGGC against RB1CC1 | -2.96 |
| AUCUGGUUCAUUACAGUAG against BSDC1 | -2.55 |
| UCUGUAACCUUGGUAAGGC against C10orf2 | 0.0621 |
| ACAUCUAUCACAUCUAAGG against ZC3H13 | 0.428 |
| UAAAGAUCAAUUCGCUUUG against GLRB | -0.775 |
| UUGAGUGCAACUUCAAGUC against OPTN | 2.17 |
| UUCUUUUUGUCCAAACUCU against SLC25A25 | -0.247 |
| UUUUAUUCGAAAUUCUGCA against ITGB1BP1 | 0.195 |
| UUCCAUAGUAGUAGGAUCU against TMEM14B | 0.134 |
| UUCGUGAAAGGAUCUGCUG against FRMD4B | -0.649 |
| UUCAAAAACCACGAUGUUG against CLDN8 | 0.491 |
| UUGCUUUCGAGACCAGCUC against C11orf16 | -2.33 |
| AGAGUUAAAACUGGAGGCG against POU2F3 | 0.349 |
| UAUCCUGUAAGUUGUGGGC against TEX28 | 1.15 |
| AUUCGUAUGGUUCAUGUCC against PRPF8 | -2.88 |
| AAAUGUACCAAUACGUAGU against TMEM107 | -2.13 |

| Sequence | seed-corrected z-score |
| --- | --- |
| UCCCGAAUAACCAUUGAGC against RFX3 | -0.206 |
| AACGUAAUAAAAGUCUUGC against SERHL | 0.571 |
| UUUGGGUAAAUAAUCCUUU against C4orf45 | -1.15 |
| AUUGUGACUAUUAUGAGUC against MTND5P10 | -0.792 |
| UAAGUUGCGAGCGUAGUGG against GAL3ST4 | -3.11 |
| UUACUAACAUCUUCUCGUC against PKN2 | 0.115 |
| UCCGCAUGAACUCGUAGCU against PLEKHJ1 | 0.0613 |
| UCGGCGAUGUAGGAGAUGG against APBA2 | 0.0663 |
| UUUCGGUUUCCACUUUUCC against NIPAL3 | 0.547 |
| UAACGAAUAAUUUCUGCUC against HPGDS | -0.285 |
| UUACGUAAUCCAGGGAUCG against LANCL2 | -1.2 |
| AAACUGCUUCCGGACAUUG against ACAD8 | -1.71 |
| UCCAUAACCUGUUCUACGC against NFU1 | 0.244 |
| UUGUUGAAAUGGAACUCCU against HOXB1 | 0.384 |
| AUAGAUACAGGUGAUGCAG against EGLN2 | 1.45 |
| UUUCAUGCACCAACGGAUC against ABHD2 | -2.24 |
| AUUCUUAUCCCAGCGGAGC against PGM2L1 | 0.162 |
| UGUGCAACUGGUCUUGUGC against BBS4 | 0.33 |
| UACCCAUCCGCAUCACUGC against CD320 | 0.0894 |
| UUUCUGAUCAGGUCCAUGA against SLC1A6 | -0.114 |
| UUGCCGUAUAGGUAGUUUG against NPTX2 | -0.552 |
| UCACUAGCAAGGUUCUCCC against LARP4B | 0.24 |
| UUCGGCACCAUUCACAGAG against FAM57A | 0.0703 |

| Sequence | seed-corrected z-score |
| --- | --- |
| UUUGAAAUUUGUCAGGUCU against PQLC2L | -0.634 |
| UACAUUGACAGCAUAUCCU against NSDHL | 0.882 |
| UCCUGGUUAAAUAGGAAGG against BLID | -0.822 |
| UUUUUCUGAACUCUCGUCU against C1orf174 | -1.93 |
| UUGGUCUGUAGUACUGUUC against SNX27 | -2.17 |
| UACUAGGUACGAACCGUCC against PPTC7 | -0.527 |
| UUGUCGUGAAAUGAAACUC against TTLL11 | -0.262 |
| UCUCCAAGAAGUUCACUGG against SOX6 | 0.406 |
| UGAGUUUCCGUACCACACC against PRDM12 | -2.92 |
| UUAAUUACUCUCUUCAAUG against UGT2B7 | -0.533 |
| UUAGCUCCAAGUCUUGCAG against HDLBP | 0.263 |
| UAACAUCUUCGAACUGCGG against MAU2 | -1.35 |
| UGACGUACCAGCACUGCGU against ADM2 | -13.6 |
| AUAGGGUAUAGCUCCAGUC against CIART | 1.2 |
| UGUUGUAGAAGGUAAACCC against CLRN3 | -2.64 |
| UGACUAAUAAGAAUGCCCG against SLC2A2 | -0.863 |
| UCGUUUCUGUGCUCCGUCC against PCP2 | 0.0855 |
| AGUGGAGUUAGAUAGUUGG against KDM6A | -4.37 |
